Screens from PubChem BioAssay.
FBW7 activator = FBW7 E3 ligase activators, primary screen, biochemical, AlphaScreen, human | AlphaScreen FBW7–phospho-cyclin E peptide binding, activator screen | normalized activity (activation), % at 26.1 µM | hit rate 0.13% among 650,000; in the data active means normalized activity above about 1.9%;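 further: purified mutant Fbw7 with reduced substrate affinity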
TEAD-YAP inh = TEAD-YAP interaction inhibition, primary screen, TEAD-YAP interaction inhibitor project, luminescence, HEK-TIYL cells. TEAD-Gal4/YAP UAS-luciferase luminescence. hit rate 1.4% among 640,000. inhibition, % at 9.12 µM; in the data active means inhibition above about 32%;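 further: 0% = median of test compound wells and 100% = reference inhibitor wells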
GPR151 activ = activators of human GPR151, primary screen, cell-based, PathHunter beta-arrestin, luminescence. G-protein coupled receptor 151 (Homo sapiens), Q8TDV0. PathHunter beta-arrestin GPR151 cells. activation, % at 11.2 µM. hit rate 1% among 650,000. AID 1508602, 2020; in the data active means activation above about 4.9%;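 further: 0% = median of compound wells and 100% = cells with positive control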
MITF primary = MITF inhibitors, primary screen, biochemical, AlphaScreen, human | AlphaScreen MITF homodimerization, bead proximity signal | hit rate 0.91% among 650,000 | inhibition, % at 2.6 µM; in the data active means inhibition above about 50%;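 further: 0% = vehicle wells with protein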
Target sequence (O75030 whole entry, looked up): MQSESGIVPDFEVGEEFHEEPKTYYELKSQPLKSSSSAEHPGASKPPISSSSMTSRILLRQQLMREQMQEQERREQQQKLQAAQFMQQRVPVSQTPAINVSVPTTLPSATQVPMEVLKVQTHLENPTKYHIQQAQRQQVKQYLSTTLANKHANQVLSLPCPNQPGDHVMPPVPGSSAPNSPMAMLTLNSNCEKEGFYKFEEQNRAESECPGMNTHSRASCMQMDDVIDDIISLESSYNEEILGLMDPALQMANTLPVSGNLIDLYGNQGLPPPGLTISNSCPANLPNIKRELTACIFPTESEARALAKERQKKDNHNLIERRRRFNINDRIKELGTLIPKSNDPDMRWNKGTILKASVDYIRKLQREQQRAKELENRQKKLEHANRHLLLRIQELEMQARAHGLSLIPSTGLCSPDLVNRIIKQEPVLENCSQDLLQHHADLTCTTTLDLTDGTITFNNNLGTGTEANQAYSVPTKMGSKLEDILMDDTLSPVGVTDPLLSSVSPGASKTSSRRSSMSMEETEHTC
MITF confirm = MITF inhibitors, retest of hits, confirmation, biochemical, AlphaScreen, triplicate; shares compounds with MITF primary; AlphaScreen MITF homodimerization, biotin/His-MITF beads; inhibition, % at 2.6 µM; hit rate 16% among 4,700;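 active means inhibition above a cutoff derived from the DMSO control wells, cut at about 28% in these data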;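 further: 0% = MITF dimer wells with DMSO only; inhibitors lower the bead chemiluminescence by keeping MITF from dimerizing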
AS interf DR = AlphaScreen optical interference compounds, dose response, counter-screen, biochemical, HTS | shares compounds with MITF primary | AID 1259373, 2018 | hit rate 6% among 480 | AlphaScreen optical interference counterscreen, cell-free | IC50, µM; call rule not given here
AlphaScreen intf2 = AlphaScreen optical interference compounds, counter-screen for MITF inhibitor project, biochemical, triplicate. shares compounds with MITF primary. hit rate 7.6% among 4,700. LysRS AlphaScreen counterscreen, signal interference. inhibition, % at 2.6 µM;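 active means inhibition above a cutoff derived from the DMSO control wells, cut at about 30% in these data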
The depositor's hits bear a star. Sampled rows, rich in hits. Any-hit rate of the full collection: about 3.4%.

Results for O=C(c1ccc(F)cc1)N1CCN(Cc2ccccc2Br)CC1 ?
FBW7 activator: 0.0; TEAD-YAP inh: 7.2; GPR151 activ: 0.6; MITF primary: 49.6

Results for O=C(N/N=C/c1cc(I)ccc1O)c1cc(-c2ccccc2)n[nH]1 ?
FBW7 activator: -0.4; TEAD-YAP inh: 12.2; GPR151 activ: 0.9; MITF primary: 4.6

How did Cc1ccc(NC(=O)/C(=C\c2ccc(Cl)cc2)NC(=O)c2ccccc2)cc1 do in these assays?
FBW7 activator: 0.0; TEAD-YAP inh: 2.2; GPR151 activ: -0.1; MITF primary: 6.5

How did CCN(CC)C(=O)C1CCCN(c2nc(NCCN3CCOCC3)c3ncn(C(C)C)c3n2)C1 (configuration not stated) do in these assays?
FBW7 activator: 0.0; TEAD-YAP inh: 7.2; GPR151 activ: -1.2; MITF primary: -1.7

Results for Cc1ccnc(NC(=O)CCC(=O)N(CC(=O)NCCc2ccccc2)C2CCCC2)c1 ?
FBW7 activator: -0.1; TEAD-YAP inh: -9.7; GPR151 activ: 3.0; MITF primary: -2.5

What do the screens show for `Cc1[nH]c(=O)[nH]c1C(=O)CCCCC(=O)OCC(=O)c1ccc(Br)cc1`?
FBW7 activator: -1.0; TEAD-YAP inh: 7.7; GPR151 activ: 1.4; MITF primary: 114.5*; MITF confirm: 112.3*; AlphaScreen intf2: 92.9*

How did CC1CN(Cc2ccc(F)cc2F)CC(C)O1 (configuration not stated) do in these assays?
FBW7 activator: -0.2; TEAD-YAP inh: -2.6; GPR151 activ: 0.1; MITF primary: 65.3*; MITF confirm: -0.5; AlphaScreen intf2: 9.1

How did CC1CC(C)CN(C2CCN(Cc3ccccc3[N+](=O)[O-])CC2)C1 (configuration not stated) do in these assays?
FBW7 activator: -0.2; TEAD-YAP inh: -4.6; GPR151 activ: -0.8; MITF primary: 57.6*; MITF confirm: -0.3; AlphaScreen intf2: 2.7

How did COc1cccc(CN2CCN(Cc3ccccc3C)CC2)c1OC do in these assays?
FBW7 activator: -0.5; TEAD-YAP inh: -3.0; GPR151 activ: -0.7; MITF primary: 77.3*; MITF confirm: 5.0; AlphaScreen intf2: 11.8

What do the screens show for `CCN(Cc1ccccc1)C(=O)C1CCN(Cc2cccc(OC)c2)CC1`?
FBW7 activator: -0.1; TEAD-YAP inh: -4.4; GPR151 activ: -1.6; MITF primary: 52.1*; MITF confirm: 11.9; AlphaScreen intf2: 8.3

Results for COc1ccc(OC)c(-n2cnc3cc(C(=O)NCc4ccco4)ccc32)c1 ?
FBW7 activator: 0.0; TEAD-YAP inh: -12.3; GPR151 activ: 0.3; MITF primary: 74.8*; MITF confirm: 19.8; AlphaScreen intf2: 6.5

Results for COc1cc(C(=O)NCCC(=O)NC2CCCCCCC2)cc(OC)c1OC ?
FBW7 activator: -0.1; TEAD-YAP inh: 6.8; GPR151 activ: -0.9; MITF primary: 78.1*; MITF confirm: -0.6; AlphaScreen intf2: 1.2

Results for CC1CCC(N2CCN(Cc3ccco3)CC2)CC1 (configuration not stated) ?
FBW7 activator: 0.0; TEAD-YAP inh: 7.9; GPR151 activ: 0.5; MITF primary: 71.1*; MITF confirm: 27.5*; AS interf DR: >6.25; AlphaScreen intf2: 11.5

Results for Brc1ccccc1Cn1cnc2ccccc21 ?
FBW7 activator: -0.1; TEAD-YAP inh: 10.7; GPR151 activ: 0.7; MITF primary: -4.7

How did O=C(O)/C=C/C(=O)N1CCN(C(=O)c2ccco2)CC1 do in these assays?
FBW7 activator: 0.0; TEAD-YAP inh: 9.8; GPR151 activ: -1.1; MITF primary: -4.8

How did COc1ccc(O)c(/C=N/Nc2nc(N3CCCCC3)nc(N3CCCCC3)n2)c1 do in these assays?
FBW7 activator: -0.1; TEAD-YAP inh: -4.9; GPR151 activ: 0.7; MITF primary: 2.1
